The campaign covered roughly 1,200 compounds. About 55 (5%) were called active. About 15% were inconclusive and are not listed. The sample holds actives, similar compounds and a random draw of the others, so the mix is not that of the screen. Values without a mark were called inactive. The call rests on the fitted dose curve; in most records, active means well fitted inhibition curve with a large enough effect; inconclusive means small, poorly fitted or top-dose-only effect; inactive means no such curve, though single readings can be large or run the other way.
On the % scale 0 is the no-effect control and ±100 the full control effect; potency means the concentration at half of the fitted maximal effect.

The nature of the test: qHTS Assay to Find Inhibitors of Chronic Active B-Cell Receptor Signaling: Hit Validation in Renilla Reporter Assay. Further: nearly all actives have a fitted effect of over 70% in size. As to conditions: TMD8 IkB-Renilla luciferase reporter, NF-kB signaling; series mostly up to 57.5 µM; activity change, negative = inhibition: at the top concentration. The source says:
Diffuse large B-cell lymphoma (DLBCL) is the most common category of non-Hodgkin lymphoma, with ~20,000 new cases per year in the United States. DLBCL should be regarded as a collection of different neoplasms. Microarray gene expression analysis has defined two principal types of DLBCL, named for their similarity to normal B cell stages or activation states: a germinal center B-cell (GCB) type, and an activated B-cell (ABC) type. In ABC-DLBCL, a constitutive high-level activity of the NF-kappaB family of transcription factors has been observed (1) and NF-kappaB target genes are more highly expressed in ABC primary tumors than in GCB tumors. Functional studies have shown a constitutive high-level activity of the IkappaB (inhibitor of kappa-B) kinase (IKK) complex. […] Further analysis of DLBCL primary tumors for NF-kappaB target gene expression imply that although CARD11 is required for constitutive IKK activity in all ABC-DLBCL lines, mutations in CARD11 may be the root cause of IKK activation only in lines or tumors with such mutations. In other words, CARD11 mutations may explain NF-kappaB activation in only 10% of ABC-DLBCL cases. […] This process has been termed 'chronic active BCR signaling' (CABS). The goal of this screen is to find small-molecule inhibitors of the CABS pathway found in ABC-DLBCL lines using a cell-based assay that measures IkappaBalpa stability, which has already been extensively validated in the OCI-Ly3 line (PubChem AID:445; REF: 4). […] Hits from the primary screen were tested in this orthogonal secondary assay. NIH Molecular Libraries Probe Production Network [MLPCN] NIH Chemical Genomics Center [NCGC] MLPCN Grant: R03 DA031086 PI Name: Dr. R. Eric Davis
The IkB-Photinus/Renilla reporter assay differs from the primary assay in that the reporters are constitutively expressed, and based on luciferases that are different from the click beetle luciferases and each other. These differences should help to eliminate artifactual sources of activity specific to the primary assay. This assay uses the Dual-Glo substrate from Promega; extensively validated in a 96-well format, it could be converted to a smaller-well format. All lines needed for the IkB-Photinus/Renilla assay have already been prepared and extensively validated
Background: qHTS replaces the single test concentration by a dilution series.
`COc1ccc(S(=O)(=O)N2CCOCC2)cc1NC(=O)/C=C/c1ccc(F)cc1`: the “activity change, negative = inhibition” value is 2.91%. For `Cc1c(C(=O)Oc2cccc3cccnc23)oc2ccccc12`, the “activity change, negative = inhibition” value was -6%. Still for that read-out and setting: the same measure for `CCOC(=O)c1[nH]c2c(c1C)C(=O)CC(c1ccc(F)cc1)C2` (configuration not stated): 8.44%.

As to `COc1ccc(C(=O)/C=C/c2ccc(O)cc2)c2c1CC(O)C(C)(C)O2` (configuration not stated), the Potency was 23.9 µM (active). For `COc1ccccc1-c1noc(CSc2nc(N)cc(=O)[nH]2)n1`, the “activity change, negative = inhibition” value was -1.85%. Regarding `CCOC(=O)c1c(C)n(C)c2ccc(OC)c(NC(=O)CN3CCC4(CC3)OCCO4)c12`, the “activity change, negative = inhibition” value is 0.686%. As to `COc1cccc(/C=C/C(=O)Nc2cc(S(=O)(=O)N3CCOCC3)ccc2OC)c1`, the “activity change, negative = inhibition” value is 1.3%. Same read-out and setting: the same measure for `COc1cccc(/C=N/Nc2nc(Nc3ccccc3)nc(-n3nc(C)cc3C)n2)c1O`: -13.7%; for `CCc1ccc(CCC(=O)Nc2ncc(Cc3ccccc3Cl)s2)o1`: -12.8%; for `C=CCN(C(=O)CSC1=NC(=O)CN1C(C)=O)c1nc(C)c(-c2ccccc2)s1`: 58.9%. Same read-out and setting: the same measure for `C/C(=N\NC(=O)c1ccc(F)cc1)c1ccccn1`: -17.5%; for `CCOC(=O)c1[nH]c(C)c(C(=O)OCC)c1C`: -18.6%.

For the compound `COc1ccccc1C(=O)Nc1ccccc1SC(=O)c1ccccc1OC`, the Potency is 23.9 µM (active). As to `O=C(NN=C(c1ccccc1)c1ccccn1)c1ccccc1`, the Potency is 26.9 µM (active).

Take `CNC(=S)N/N=C(\C)c1ccc2c(c1)OCCO2`: the “activity change, negative = inhibition” value was -1.41%.

For `CN(C)c1nc(=NCc2ccco2)ss1`, the Potency was 16.9 µM (active).

For `COc1ccc(/C=N\NC(=O)c2ccccc2F)cc1COc1ccc(F)cc1F`, the “activity change, negative = inhibition” value was -2%. Same read-out and setting: the same measure for `Cc1onc(-c2ccccc2)c1C(=O)Nc1cc(C(F)(F)F)ccc1N1CCOCC1`: -17.3%; for `COc1cc2sc(-c3ccc(S(C)(=O)=O)cc3)c(C#CCO)c2cc1OC`: -5.66%. For `CC1CCc2c(sc(NC(=O)CSc3nc(N)cc(=O)[nH]3)c2C(N)=O)C1` (configuration not stated), the “activity change, negative = inhibition” value is -9.45%.

As for `CCOC(=O)C1CCN(S(=O)(=O)c2c(Cl)ccc3nonc23)CC1`, the Potency was 3.01 µM (active). Take `COc1ccc(/C=C/C(=O)c2cc(F)ccc2OC(=O)c2ccccc2OC)cc1OC`: the Potency is 6.75 µM (active).

As for `Cc1ccc(C(=O)c2cc([N+](=O)[O-])ccc2N2CCCCC2)c(C)c1`, the “activity change, negative = inhibition” value was -15.6%. Regarding `COc1ccc(C(=O)NN(C)c2nc(C(F)(F)F)nc3ccccc23)cc1`, the “activity change, negative = inhibition” value is -4.63%. Still for that read-out and setting: the same measure for `COc1ccccc1CNS(=O)(=O)c1ccc(-c2cc(C)no2)cc1`: 3.45%; for `S=c1nn[nH]n1C12CC3CC(CC(C3)C1)C2`: -6.62%; for `COc1cc(OC)cc(C(=O)Oc2c(CN3CCOCC3)cc(Cl)c3cccnc23)c1`: 1.92%. Regarding `C=CCNC(=S)N/N=C/c1cn(C)c2ccccc12`, the “activity change, negative = inhibition” value is 6.14%. The same measure, in the same setting: the same measure for `CCCc1nnc(NC(=S)Nc2ccccc2)s1`: -2.24%. As to `COc1ccc(/C=N/NC(=O)CCn2cnc(-c3ccccc3)c2-c2ccccc2)cc1OC`, the “activity change, negative = inhibition” value was -24.2%. Turning to `COc1ccc(OC)c(Nc2c3c(nc4ccccc24)CCC3)c1`, the “activity change, negative = inhibition” value was -24.8%. Still for that read-out and setting: the same measure for `Cc1ccc(C(=O)O)cc1NC(=S)NC(=O)C(c1ccccc1)c1ccccc1`: -23%. Still for that read-out and setting: the same measure for `NC(=S)N=Nc1c(O)n(Cc2ccc(Br)cc2)c2ccccc12`: -29.3%. As to `Cc1ccc(C(=O)c2cc([N+](=O)[O-])ccc2N2CCOCC2)c(C)c1`, the “activity change, negative = inhibition” value was -2.34%. For `CCOc1ccc2c(c1)OC(c1ccc(OC)cc1)(C(F)(F)F)NC2=O` (configuration not stated), the “activity change, negative = inhibition” value was -4.62%. Still for that read-out and setting: the same measure for `CCN(c1ccccc1)S(=O)(=O)c1ccc(C(=O)NNC(=O)c2ccccc2F)cc1`: 1.63%. Consider `COc1ccc(NC(=O)Cn2nnc(-c3ccccc3NS(=O)(=O)c3ccc(OC)cc3)n2)cc1`, for which the “activity change, negative = inhibition” value is 15.7%.

In the case of `Cc1nc(NC(=O)c2cnccn2)ccc1Br`, the “activity change, negative = inhibition” value was -7.88%. The same measure, in the same setting: the same measure for `C/C(=N\NC(=O)c1c([N+](=O)[O-])c(C)nn1C)c1ccc(NC(=O)C2CCCC2)cc1`: 5.23%; for `CCOC(=O)C1CCN(C(=O)CSc2cc(=O)n(CC)c3ccccc23)CC1`: 4.83%; for `Cc1ccc(/C=N/NC(=O)c2cc(-c3ccncc3)nc3ccccc23)o1`: 1.04%. On the same count and under the same terms, the same measure for `COc1ccc(S(=O)(=O)Nc2cc3c(C(C)=O)c(C)oc3c3ccccc23)cc1`: 24.7%.

On to `CCOc1cccc(C2CC(=O)Nc3cc(OC)c(OC)cc32)c1` (configuration not stated), for which the “activity change, negative = inhibition” value was 5.18%.

As for `COc1ccc(-c2[nH]ncc2/C=C(\C#N)C(=O)NC2CC2)cc1`, the “activity change, negative = inhibition” value is -9.08%. Consider `Cc1cc(Cl)n2c(nc3cc(F)c(F)cc32)c1C#N`, for which the Potency was 1.69 µM (active).

Take `O=C(Nc1ncc(Cc2ccc(SC(F)F)cc2)s1)c1ccc(OC(F)F)cc1`: the “activity change, negative = inhibition” value is -27.7%. In the case of `CC(C)N=C(NS(=O)(=O)c1ccccc1)C(Cl)(Cl)Cl`, the Potency was 26.9 µM (active). On to `CCOc1ccc(S(=O)(=O)NCc2ccccn2)cc1NC(=O)c1ccccc1F`, for which the “activity change, negative = inhibition” value is 5.11%.

Turning to `COC(=O)c1cnc(Oc2ccc(NC(=O)NC(=O)c3c(OC)cccc3OC)cc2)cc1C(F)(F)F`, the “activity change, negative = inhibition” value is -0.497%. Consider `CCC1=Nc2cc(C(=O)NCCCOC(C)C)ccc2Sc2ccc(C)cc21`, for which the “activity change, negative = inhibition” value was -27.5%. `CNCc1ccccc1Sc1ccc(O)c(O)c1`: the Potency is 10.7 µM (active). In the case of `CCn1c(=O)c([N+](=O)[O-])c(Cl)c2ccccc21`, the Potency is 2.39 µM (active).

For the origin of these results see PubChem BioAssay AID651568 (National Center for Advancing Translational Sciences (NCATS), 2012).
